Test results taken from PubChem BioAssay AID1159580 (chemical genetic matrix, 2015).
Values joined by “and” are separate entries in the source; they are usually repeats but may differ in a detail not shown here. Identical values can stand only once. The campaign covered roughly 5,500 compounds. About 2,000 (36%) were called active. Roughly 18% stayed inconclusive and do not appear here. Rule as the data show it: active = normalized growth mostly below about 0.91 (no sharp cut-off); inconclusive = no clear call, values can overlap the other calls; inactive = mostly above about 0.92. Some of the results follow.

Test: chemical genetic growth profiling, strain panel (AID 1159580);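 also: tested at 20 µM; growth read once vehicle control cultures reached saturation at 30 °C; 1 = growth at the plate median or of vehicle wells; lower values mean less growth of the strain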
Conditions: S. cerevisiae deletion strains, growth OD

Measured: normalized growth

COc1cc([C@@H]2c3cc4c(cc3[C@H](OC(C)=O)[C@H]3COC(=O)[C@H]23)OCO4)cc(OC)c1OC
inactive: locus YAL021C, strain ccr4, active compounds read low 0.992 | locus YAL026C, strain drs2, active compounds read low 1.01 | locus YAL030W, strain snc1, active compounds read low 0.999 | locus YBL061C, strain skt5, active compounds read low 1.01 | locus YBR009C, strain hhf1, active compounds read low 1.01 | locus YBR021W, strain FUR4, active compounds read low 0.956 | locus YBR023C, strain chs3, active compounds read low 1 | locus YBR171W, strain sec66, active compounds read low 1.02 | locus YBR229C, strain ROT2, active compounds read low 0.99 | locus YBR231C, strain swc5, active compounds read low 1 | locus YBR279W, strain paf1, active compounds read low 0.976 | locus YCL011C, strain gbp2, active compounds read low 1 | locus YCL016C, strain dcc1, active compounds read low 1.01 | locus YCL029C, strain bik1, active compounds read low 0.986 | locus YCL061C, strain MRC1, active compounds read low 1.01 | locus YCL069W, strain vba3, active compounds read low 0.999 | locus YCR088W, strain abp1, active compounds read low 1.01 | locus YDL005C, strain med2, active compounds read low 1.01 | locus YDL035C, strain GPR1, active compounds read low 1.02 | locus YDL040C, strain nat1, active compounds read low 0.996 | locus YDL074C, strain BRE1, active compounds read low 0.991 | locus YDL101C, strain DUN1, active compounds read low 0.998 | locus YDL134C, strain PPH21, active compounds read low 1.03 | locus YDL185W, strain tfp1, active compounds read low 0.983 | locus YDL192W, strain arf1, active compounds read low 1.01 | locus YDR001C, strain nth1, active compounds read low 0.999 | locus YDR069C, strain doa4, active compounds read low 1.02 | locus YDR101C, strain arx1, active compounds read low 0.996 | locus YDR137W, strain rgp1, active compounds read low 0.884 | locus YDR159W, strain sac3, active compounds read low 1.01 | locus YDR162C, strain NBP2, active compounds read low 1.02 | locus YDR195W, strain ref2 1 | locus YDR297W, strain sur2, active compounds read low 0.998 | locus YDR318W, strain mcm21, active compounds read low 0.987 | locus YDR334W, strain swr1, active compounds read low 1.01 | locus YDR335W, strain msn5, active compounds read low 0.998 | locus YDR388W, active compounds read low 0.98 | locus YDR392W, strain spt3, active compounds read low 1.01 | locus YDR502C, strain sam2, active compounds read low 0.989 | locus YEL003W, strain gim4, active compounds read low 1.01 | locus YEL037C, strain rad23, active compounds read low 1 | locus YEL061C, strain CIN8 (second series), active compounds read low 0.996 | locus YEL061C, strain CIN8, active compounds read low 1 | locus YER015W, strain faa2, active compounds read low 1.02 | locus YER016W, strain bim1, active compounds read low 1 | locus YER110C, active compounds read low 0.96 | locus YER111C, strain swi4, active compounds read low 1.01 | locus YER155C, strain BEM2 (second series), active compounds read low 1.04 | locus YER155C, strain BEM2, active compounds read low 0.983 | locus YER167W, strain BCK2, active compounds read low 0.998 | locus YFR010W, strain ubp6, active compounds read low 1 | locus YGL078C, strain dbp3, active compounds read low 0.971 | locus YGL086W, strain mad1, active compounds read low 0.997 | locus YGL167C, strain pmr1, active compounds read low 1.02 | locus YGL173C, strain kem1, active compounds read low 1.01 | locus YGL227W, strain vid30, active compounds read low 1 | locus YGL240W, strain doc1, active compounds read low 1.01 | locus YGL248W, strain PDE1, active compounds read low 0.996 | locus YGL253W, strain hxk2, active compounds read low 1.01 | locus YGR135W, strain pre9, active compounds read low 0.986 | locus YGR252W, strain gcn5, active compounds read low 0.983 | locus YHR013C, strain ard1, active compounds read low 0.988 | locus YHR027C, strain rpn1, active compounds read low 1 | locus YHR030C, strain SLT2, active compounds read low 0.996 and 0.987 | locus YHR079C, strain IRE1 (second series), active compounds read low 0.988 | locus YHR079C, strain IRE1, active compounds read low 0.98 | locus YHR094C, strain hxt1, active compounds read low 0.973 | locus YHR129C, strain ARP1, active compounds read low 1 | locus YHR142W, strain chs7, active compounds read low 0.996 | locus YHR200W, strain rpn10, active compounds read low 0.988 | locus YIL066C, strain RNR3, active compounds read low 1.01 | locus YIL073C, strain SPO22, active compounds read low 0.98 | locus YIL125W, strain kgd1, active compounds read low 0.987 | locus YIR030C, strain dcg1, active compounds read low 0.974 | locus YJL092W, strain hpr5, active compounds read low 1.01 | locus YJL095W, strain BCK1 (second series), active compounds read low 1 | locus YJL095W, strain BCK1, active compounds read low 1.01 and 1.04 | locus YJL115W, strain asf1, active compounds read low 1.01 | locus YJL129C, strain trk1, active compounds read low 1 | locus YJL134W, strain LCB3, active compounds read low 0.993 | locus YJL154C, strain vps35, active compounds read low 1.01 | locus YJL164C, strain tpk1, active compounds read low 1.01 | locus YJL166W, strain qcr8, active compounds read low 0.995 | locus YJL168C, strain set2, active compounds read low 0.977 | locus YJL187C, strain SWE1 (second series), active compounds read low 1 | locus YJL187C, strain SWE1, active compounds read low 0.99 | locus YJR043C, strain POL32, active compounds read low 1.03
